# PubChem BioAssay (NCATS)
# Values without a mark were called inactive. Records with an inconclusive call do not appear. Entries that show only a call come without a potency. Calls of active or inactive are those of the source. The call rests on the fitted dose curve; in most records, active means well fitted curve in the direction sought with a large enough effect; inconclusive means small, poorly fitted or top-dose-only effect, or another doubt; inactive means no such curve, though single readings can be large; an effect the other way counts as inactive or inconclusive.
# What was measured:
# [1] = Cellular Toxicity (caspase-3) Mesangial (AID 660); details: mesangial cells, normalized: DMSO 0%, 100 µM tamoxifen 100%; at 91.7 µM (top of the series);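 further: combined caspase 3 and 7 activity read by Caspase-Glo luminescence; cells exposed to compound for 16 h before the caspase read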
# Summary of the method: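 Seed cells derived from normal human renal glomeruli, incubate 5 h, add compounds across concentrations and incubate 16 h at 37 °C. Caspase 3/7 activation is then quantified by luciferase light, with AC50 derived by Hill modeling.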
# [2] = Cellular Toxicity (caspase-3) SK-N-SH (AID 661)
# Summary of the method: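 Cells were seeded and incubated 5 hr at 37 °C, dosed with compound over a concentration range for 16 hr, then given Caspase-Glo 3/7 reagent for 1 hr at room temperature before luminescence reading.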
# [3] = Cellular Toxicity (caspase-3) H-4-II-E (AID 663); details: H-4-II-E rat hepatoma, scaled: DMSO 0%, 100 µM tamoxifen 100%; at 92.2 µM (top of the series);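 further: cells exposed to compound for 16 hr before readout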
# Summary of the method: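 Caspase 3/7 activation measured in H-4-II-E cells in complete culture medium after 16 hr treatment at 37 °C, using luciferase-coupled substrate readout; AC50 values come from Hill-equation fits of normalized concentration-response data.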
# [4] = Cellular Toxicity (caspase-3) Hek293 (AID 664); details: HEK293 caspase-3 activation, DMSO = 0%, 100 µM tamoxifen = 100%; at 92.2 µM (top of the series);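 further: cells exposed to compound for 16 h at 37 °C before readout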
# Summary of the method: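 qHTS, HEK293 (human embryonic kidney), 16 h cpd exposure in complete medium. Caspase-3/7 activation = luminescence increase; normalized to DMSO/100 uM tamoxifen; Hill-fit AC50.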
# [5] = Cellular Toxicity (caspase-3) N2a (AID 665);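 further: compound exposure lasted 16 h at 37 °C before readout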
# Summary of the method: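 Caspase-3/7 activation, measured as increased luminescence from aminoluciferin release, is quantified in mouse N2a cells exposed to compounds for 16 h. Values are normalized to DMSO and 10 uM staurosporine, with AC50 derived by Hill modelling.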
# [6] = Cellular Toxicity (caspase-3) NIH 3T3 (AID 666);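 further: caspase signal read after 16 h compound exposure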
# Summary of the method: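 Cells were plated at 1000 per well and incubated 5 hr at 37°C, then compound was added for 16 hr. Caspase-Glo 3/7 reagent followed for 20 min at room temperature before luminescence was read.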
# [7] = Cellular Toxicity (caspase-3) Renal Proximal Tubule (AID 667); details: Potency: caspase-3 activation;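 further: cells exposed to compound for 16 hours at 37 °C before detection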
# Summary of the method: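 Freshly isolated primary rat kidney proximal tubule cells, 1000/well, treated 16 hr at 37 °C, then Caspase-Glo 3/7 luminescence after 1 hr. Normalized to DMSO and 10 uM staurosporine; AC50 from Hill fit.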
# [8] = Cell Viability - LYMP2-001 (AID 921); further: nearly all actives have a fitted effect of over 70% in size
# Summary of the method: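 Human lymphoblastoid LYMP2-001 cells, 2500 per well, in complete medium, treated 24 h at 37 C. Viability from cellular ATP by CellTiter-Glo luminescence; AC50 from Hill-equation fits of qHTS concentration-response.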
# [9] = MultiTox-Fluor Cytotoxicity Assay - LYMP1-001 - Dead Cells (AID 946)
# Summary of the method: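 LYMP1-001 lymphoblastoid cells (2500/well) treated 16 h at 37 C. Dead-cell protease cleavage of bis-AAF-R110 read at Ex/Em 485/520. Normalized to DMSO and 15 uM tetraoctylammonium bromide; AC50 from Hill fits.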
# [10] = MultiTox-Fluor Cytotoxicity Assay - LYMP1-001 - Live Cells (AID 947)
# [11] = Cell Viability - LYMP1-002 - Assay at 16 hr (AID 948)
# Summary of the method: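 LYMP1-002 human lymphoblastoid cells, 2500/well, were treated with compounds for 16 hr at 37 C in complete medium. Viability was read as intracellular ATP by CellTiter-Glo luminescence, and AC50 was derived from a Hill fit to concentration-response data.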
# [12] = MultiTox-Fluor Cytotoxicity Assay - LYMP1-002 - Live Cells (AID 955)
# Summary of the method: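 Cells were seeded at 2500 per well and incubated 5 hr. Compounds were then added for 16 hr at 37 C, followed by MultiTox-Fluor reagent for 60 min at room temperature and fluorescence reading of viable-cell protease signal.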
# [13] = MultiTox-Fluor Cytotoxicity Assay - LYMP1-003 - Dead Cells (AID 961); further: nearly all actives have a fitted effect of over 70% in size
# Summary of the method: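 LYMP1-003 human lymphoblastoid cells (2500/well) exposed to compound 16 h at 37 C in complete medium; dead-cell protease read with bis-AAF-R110 fluorescence (Ex/Em 485/520) after 60 min at room temperature. Normalized to DMSO and 15 uM tetraoctylammonium bromide; AC50 from Hill fit.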
# [14] = MultiTox-Fluor Cytotoxicity Assay - LYMP1-003 - Live Cells (AID 962);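 further: cytotoxic hits lower the live-cell protease signal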
# Summary of the method: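 Acute cytotoxicity is scored as a drop in live-cell protease activity in human lymphoblastoid LYMP1-003 cells after 16 hr compound exposure at 37 C. AC50 values come from Hill-equation modelling of concentration-response data.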
# [15] = Cell Viability - LYMP1-003 - Assay at 24 hr (AID 963)
# Summary of the method: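 Cytotoxicity is scored as a concentration-dependent fall in ATP-linked luciferase signal in human lymphoblastoid LYMP1-003 cells treated 24 hr at 37 C in complete culture medium.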
# [16] = Cell Viability - LYMP1-003 - Assay at 40 hr (AID 964); further: nearly all actives have a fitted effect of over 60% in size
# Summary of the method: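 Luminescent ATP signal (CellTiter-Glo) served as the viability read-out after 40 hr compound treatment of human lymphoblastoid LYMP1-003 cells at 37 C. Decreases in ATP were fitted with the Hill equation to give AC50.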
# [17] = Cell Viability - LYMP2-003 (AID 965);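 further: cells exposed to compounds for 24 h before reading; nearly all actives have a fitted effect of over 50% in size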; further: potency means the concentration at half of the fitted maximal effect
# Summary of the method: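 Human lymphoblastoid LYMP2-003 cells, 2500/well, exposed to compounds for 24 h at 37 C in complete medium. Viability read as intracellular ATP by CellTiter-Glo luminescence; AC50 from Hill-equation fits of qHTS concentration-response data.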
# [18] = target: Cytochrome P450 3A4 (Homo sapiens) (UniProt P08684); experiment: qHTS Assay for Inhibitors and Substrates of Cytochrome P450 3A4 (AID 884); further: nearly all actives have a fitted effect of over 50% in size
# Summary of the method: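 Luminescent readout of luciferin produced by CYP3A4 (20 nM) dealkylation of Luciferin-PPXE, 25 uM (its KM). NADPH-driven reaction ran 60 min at RT after 10 min compound preincubation; data scaled to 57 uM ketoconazole as 100% inhibition.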
# [19] = MultiTox-Fluor Cytotoxicity Assay - LYMP1-002 - Dead Cells (AID 960); further: nearly all actives have a fitted effect of over 60% in size
# Summary of the method: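 Cells were plated, rested 5 hr, then treated with compound dilution series for 16 hr at 37 C. After adding substrate reagent and 60 min at room temperature, dead-cell protease fluorescence gave concentration-response curves fitted by the Hill equation.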
# [20] = target: Cytochrome P450 3A4 (Homo sapiens) (UniProt P08684); experiment: qHTS Assay for Activators of Cytochrome P450 3A4 (AID 885); further: nearly all actives have a fitted effect of over 65% in size
# Summary of the method: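 Human CYP3A4 dealkylates Luciferin-PPXE to luciferin, which luciferase detection converts to light. Substrate was at its KM (25uM), buffer 200mM KPO4, reaction 60 min at RT.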
# Sequence of Cytochrome P450 3A4 (Homo sapiens) (P08684 whole entry, looked up): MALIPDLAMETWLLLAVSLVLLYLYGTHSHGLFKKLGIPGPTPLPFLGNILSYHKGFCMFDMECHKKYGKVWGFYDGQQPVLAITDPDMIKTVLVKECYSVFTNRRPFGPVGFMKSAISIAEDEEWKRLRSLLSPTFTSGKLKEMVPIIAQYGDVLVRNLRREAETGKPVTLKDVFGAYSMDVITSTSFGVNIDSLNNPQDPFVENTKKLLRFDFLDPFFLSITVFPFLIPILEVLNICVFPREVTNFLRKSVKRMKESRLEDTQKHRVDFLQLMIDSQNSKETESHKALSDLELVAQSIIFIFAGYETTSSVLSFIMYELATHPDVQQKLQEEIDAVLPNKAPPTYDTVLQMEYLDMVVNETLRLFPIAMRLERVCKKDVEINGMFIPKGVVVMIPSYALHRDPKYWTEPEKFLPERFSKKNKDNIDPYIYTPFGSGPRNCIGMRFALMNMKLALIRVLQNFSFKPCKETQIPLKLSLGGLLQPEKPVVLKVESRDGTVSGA
Compound,caspase-3 activation [1],outcome [2],caspase-3 activation [3],caspase-3 activation [4],outcome [5],outcome [6],Potency [7],Potency [8],outcome [9],outcome [10],outcome [11],outcome [12],Potency [13],Potency [14],Potency [15],Potency [16],Potency [17],Potency [18],outcome [19],outcome [20]
c1ccc2c(c1)ccc1ncccc12,-0.196%,inactive,0.297%,1.59%,inactive,inactive,inactive,inactive,inactive,inactive,inactive,inactive,inactive,inactive,inactive,inactive,inactive,–,–,–
CC(=O)OC(C)C,0.284%,inactive,0.45%,0.887%,–,inactive,inactive,inactive,inactive,inactive,inactive,inactive,inactive,inactive,inactive,inactive,inactive,inactive,inactive,–
Nc1cc(Cl)c(N)c(Cl)c1,-0.0656%,inactive,1.21%,-2.67%,inactive,inactive,inactive,inactive,inactive,–,inactive,inactive,inactive,inactive,inactive,inactive,inactive,–,–,inactive
CCCCN(CCO)CCCC,0.749%,inactive,-0.761%,-0.886%,–,inactive,inactive,inactive,inactive,inactive,inactive,inactive,inactive,inactive,inactive,inactive,inactive,inactive,inactive,–
CCC(C)O (stereo not drawn),0.681%,inactive,1.46%,-1.23%,–,inactive,inactive,inactive,inactive,inactive,inactive,inactive,–,inactive,inactive,inactive,inactive,inactive,inactive,–
CCCCCCC(=O)O,-0.964%,inactive,0.492%,0.189%,–,inactive,inactive,inactive,inactive,inactive,inactive,inactive,inactive,inactive,inactive,inactive,inactive,inactive,inactive,–
[O-]/[N+](=N\O)c1ccccc1,-1.07%,inactive,-1.1%,2.95%,inactive,inactive,inactive,inactive,inactive,inactive,inactive,inactive,inactive,inactive,inactive,inactive,inactive,–,inactive,–
CN(C)CCCNCCCN,-0.219%,inactive,-0.0657%,0.619%,inactive,inactive,inactive,–,inactive,inactive,inactive,inactive,inactive,inactive,inactive,inactive,inactive,inactive,inactive,–
O=Nc1ccc(NO)cc1,0.317%,inactive,1.96%,11.4%,inactive,inactive,inactive,–,inactive,–,inactive,inactive,inactive,–,inactive,inactive,50.1 µM (active),inactive,inactive,–
CCCCC=O,-1.05%,inactive,-0.686%,-0.315%,–,inactive,inactive,inactive,inactive,inactive,inactive,inactive,–,inactive,inactive,inactive,inactive,inactive,inactive,–
c1ccc(Oc2ccccc2)cc1,0.858%,inactive,0.181%,-1.47%,–,inactive,inactive,inactive,inactive,inactive,inactive,inactive,inactive,inactive,inactive,inactive,–,inactive,–,–
CCCCCCO,0.267%,inactive,0.291%,0.42%,–,inactive,inactive,inactive,inactive,inactive,inactive,inactive,–,inactive,inactive,inactive,inactive,inactive,inactive,–
CCCCC(CC)C(=O)O (stereo not drawn),0.178%,inactive,-0.144%,2.49%,–,inactive,inactive,inactive,inactive,inactive,inactive,inactive,inactive,inactive,inactive,inactive,–,inactive,–,–
Oc1cccc(Nc2ccccc2)c1,-0.245%,inactive,-0.0797%,-0.23%,inactive,inactive,inactive,inactive,inactive,inactive,inactive,inactive,inactive,inactive,inactive,inactive,inactive,–,inactive,inactive
CCOc1cc(OCC)c(C(C)=O)cc1OCC,-0.248%,inactive,0.345%,-0.553%,inactive,inactive,inactive,inactive,inactive,inactive,inactive,inactive,inactive,inactive,inactive,inactive,inactive,–,–,inactive
CCCCOCCOCCSC#N,-0.616%,inactive,0.183%,-2.09%,–,inactive,inactive,inactive,inactive,inactive,inactive,inactive,–,inactive,inactive,inactive,inactive,inactive,inactive,–
CCC(=O)/C=C/C1C(C)=CCCC1(C)C (stereo not drawn),0.383%,inactive,2.63%,2.12%,inactive,inactive,inactive,inactive,inactive,inactive,inactive,inactive,inactive,inactive,inactive,inactive,inactive,–,inactive,inactive
Nc1cccc(N)c1,0.868%,inactive,0.606%,-1.72%,inactive,inactive,inactive,inactive,inactive,inactive,inactive,inactive,inactive,inactive,inactive,inactive,inactive,–,inactive,inactive
N#CCc1ccccc1[N+](=O)[O-],-0.803%,inactive,1.83%,–,–,inactive,inactive,inactive,inactive,inactive,inactive,inactive,inactive,inactive,inactive,inactive,inactive,inactive,inactive,–
COC(=O)CCCC(=O)OC,-0.518%,inactive,-0.182%,–,inactive,inactive,inactive,inactive,inactive,inactive,inactive,inactive,inactive,inactive,inactive,inactive,–,inactive,inactive,–
NC(=O)c1cccc([N+](=O)[O-])c1,0.906%,inactive,-1.74%,–,inactive,inactive,inactive,inactive,inactive,inactive,inactive,inactive,–,inactive,inactive,inactive,inactive,inactive,inactive,–
C=C(C)C(=O)OCC(C)O (stereo not drawn),0.397%,inactive,0.102%,-1.45%,–,inactive,inactive,inactive,inactive,inactive,inactive,inactive,inactive,inactive,inactive,inactive,inactive,inactive,–,–
Cc1ccccc1C=O,-0.421%,inactive,0.931%,–,–,inactive,inactive,inactive,inactive,inactive,inactive,inactive,–,inactive,inactive,inactive,–,inactive,inactive,–
COC(=O)CC#N,0.486%,inactive,1.64%,–,inactive,inactive,inactive,inactive,inactive,inactive,inactive,inactive,inactive,inactive,inactive,inactive,–,inactive,inactive,–
O=[N+]([O-])c1ccc2nc[nH]c2c1,0.38%,inactive,2.59%,–,inactive,inactive,inactive,inactive,inactive,–,inactive,inactive,inactive,inactive,inactive,inactive,inactive,–,inactive,inactive
C/C=C1\CC2C=CC1C2 (stereo not drawn),-0.567%,inactive,0.51%,–,inactive,inactive,inactive,inactive,inactive,inactive,inactive,inactive,inactive,inactive,inactive,inactive,inactive,inactive,inactive,–
CCCCCCCCC,-0.687%,inactive,0.863%,-2.1%,–,inactive,inactive,inactive,inactive,–,inactive,inactive,inactive,inactive,inactive,inactive,inactive,inactive,inactive,–
O=C1C=CCCC1,-1.96%,inactive,0.0441%,–,inactive,inactive,inactive,inactive,inactive,inactive,inactive,inactive,inactive,inactive,inactive,inactive,inactive,inactive,inactive,–
NC(=O)/N=N/C(N)=O,-0.26%,inactive,1.22%,-1.75%,–,inactive,inactive,inactive,inactive,–,inactive,inactive,–,inactive,inactive,inactive,inactive,–,inactive,inactive
C1CCOC1,-0.124%,inactive,0.164%,-1.25%,–,inactive,inactive,inactive,inactive,–,inactive,inactive,inactive,inactive,inactive,inactive,inactive,inactive,inactive,–
